Bioassay records (PubChem)
NPC1 promoter act = activators of NPC1 promoter | Potency, µM (series often up to 9.22 µM), without a hit: top-dose activation, hits mostly activators | Huh7 NPC1 promoter luciferase reporter, 24 h | 320,000 compounds, 2.4% hits | AID 485313; further: % of control where 0% means no effect; nearly all actives have a fitted effect of over 60% in size
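Stable NPC1-promoter luciferase Huh7 line; cpd (DMSO) 24 h, 37 °C, 5% CO2; Amplite luciferase reagent 10 min RT; luminescence readout. qHTS format.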
ELG1 DNA repair = inhibitors of ELG1-dependent DNA repair in HEK293T cells; HEK293T ELG1-luciferase reporter, luminescence, 16 h; DNA damage induced by 5-fluorouridine; Potency, µM (series often up to 46.1 µM), inactives show at the highest dose activity change, negative = inhibition, actives largely listed as inhibitors; AID 504467; 330,000 compounds, 2.3% hits; further: on the % scale 0 is the no-effect control and ±100 the full control effect; nearly all actives have a fitted effect of over 55% in size
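Reporter activity after DNA damage by 5-fluorouridine is monitored. Compound-treated cells incubate 16 hr at 37 °C, then ONE-Glo is added for 30 min before luminescence reading.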
ELG1 genotox = genotoxicity induction in ELG1-luciferase HEK293T cells; HEK293T ELG1-luciferase reporter, luminescence, 16 h; Potency, µM (doses to about 46 µM), for inactives: at the top dose activity change, positive = activation, usual class: activators; 330,000 compounds, 1.3% hits; AID 504466; further: % of control where 0% means no effect; nearly all actives have a fitted effect of over 60% in size
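16 hr compound incubation (37 °C, 5% CO2) of HEK293T cells carrying luciferase-tagged ELG1; luciferase then measured by ONE-Glo luminescence after 30 min at RT.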
Rab9 promoter act = Rab9 promoter activation | Potency, µM (top dose mostly 9.22 µM), for inactives: top-dose activation, negative = inhibition, usual class: activators | AID 485297 | Huh7 Rab9 promoter-luciferase reporter, luminescence, 24 h | 320,000 compounds, 2.8% hits; further: % of control where 0% means no effect; nearly all actives have a fitted effect of over 60% in size
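Cell-based reporter: Huh7 stable for Rab9 promoter-driven luciferase, plated in reduced-serum medium with 10% FBS at 1500 cells/well, compound-treated 24 h at 37 °C, luminescence read after 10 min reagent.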
FLuc modulator = counter-screen for miR-21 project: firefly luciferase inhibitors or activators | P08659 | purified FLuc, Km substrates, luminescence inhibition | Potency, µM (titrated, usually from 57.5 µM), for inactives: top-dose activity change, negative = inhibition, actives largely listed as inhibitors | 360,000 compounds, 6.9% hits;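 further: plate controls were vehicle for no effect and reference inhibitor for full effect; nearly all actives have a fitted effect of over 55% in size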
Target sequence (P08659 whole entry, looked up): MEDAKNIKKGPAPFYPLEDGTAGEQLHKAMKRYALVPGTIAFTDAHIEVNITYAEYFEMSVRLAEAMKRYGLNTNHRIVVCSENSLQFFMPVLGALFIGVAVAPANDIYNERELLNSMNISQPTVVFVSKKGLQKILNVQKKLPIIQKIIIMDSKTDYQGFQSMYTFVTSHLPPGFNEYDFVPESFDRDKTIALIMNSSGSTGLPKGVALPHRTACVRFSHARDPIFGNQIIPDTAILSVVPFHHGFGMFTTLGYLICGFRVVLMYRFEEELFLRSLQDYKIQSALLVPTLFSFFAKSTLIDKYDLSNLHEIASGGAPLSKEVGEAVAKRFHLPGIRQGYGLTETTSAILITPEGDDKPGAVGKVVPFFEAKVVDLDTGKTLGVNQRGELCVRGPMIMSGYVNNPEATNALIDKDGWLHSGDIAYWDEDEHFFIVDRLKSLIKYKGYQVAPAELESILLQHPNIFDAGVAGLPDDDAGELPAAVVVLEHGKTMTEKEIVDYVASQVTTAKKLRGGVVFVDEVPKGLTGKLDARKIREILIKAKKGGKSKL
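Biochemical qHTS of compounds, final roughly 60 µM downward over six points, against 10 nM purified firefly luciferase using Km concentrations of substrates (10 uM D-luciferin, 10 uM ATP) in Tris acetate pH 7.5 buffer; luminescence output.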
SMN2 splice up = enhancers of SMN2 splice variant expression; HEK293 SMN2-luciferase splicing reporter, luminescence, 30-36 h; Potency, µM (titrated, usually from 46.1 µM), for the others: at the highest dose activity change, positive = activation, actives largely listed as activators; 210,000 compounds, 2.8% hits; AID 1458; further: % of control where 0% means no effect; nearly all actives have a fitted effect of over 55% in size
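qHTS luciferase splicing reporter: luminescence rises when SMN2 exon 7 is included in transfected HEK293 cells. Compound exposure lasted 30-36 h at 37C, with 4.5 mM final sodium butyrate as control, followed by a ONE-Glo read.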
* marks the source's active call; other numbers are inactive results; ? = inconclusive; . = no result given; [ ] = dose if it differs, or a comment. A selection: hits, their analogues and other compounds. The true share with any hit is near 9.4%. The call rests on the fitted dose curve; in most records, active means well fitted curve in the direction sought with a large enough effect; inconclusive means small, poorly fitted or top-dose-only effect, or another doubt; inactive means no such curve, though single readings can be large; an effect the other way counts as inactive or inconclusive. Potency means the concentration at half of the fitted maximal effect.

SMILES | NPC1 promoter act | ELG1 DNA repair | ELG1 genotox | Rab9 promoter act | FLuc modulator | SMN2 splice up
CCOC(=O)O[C@@H](C)OC(=O)[C@@H]1N2C(=O)[C@@H](NC(=O)[C@@H](N)c3ccccc3)[C@H]2SC1(C)C | . | . | . | . | . | 3.8%[20.6 µM]
Cc1ccc(Cc2cnc(NC(=O)c3ccc4c(c3)CC(c3ccccc3)OC4=O)s2)cc1 (centres undefined) | . | . | . | . | -0.1% | 51.6%
Cc1ccc2oc(-c3ccc(C)c(NC(=O)c4ccc(-c5ccccc5[N+](=O)[O-])o4)c3)nc2c1 | . | . | . | . | 10.7µM* | -24.4%
CN1CCCN(C)C1c1cc([N+](=O)[O-])ccc1O | . | . | . | . | . | -11.4%[9.22 µM]
Cc1cc(NC(=O)c2cccs2)ncc1NC(=O)C(C)(C)C | 0.891µM* | ? | 4.11µM* | 1.41µM* | 10.7µM* | .
COc1cccc(CNC(=O)c2cc(C)nc3c2c(C)nn3-c2ccc(C)cc2)c1 | . | . | . | . | -1.6% | .
CCC(C)(C)c1ccc(Oc2cccc(C(=O)O)c2)cc1 | 1.78µM* | ? | 13.7% | ? | ? | 22.0%[9.22 µM]
COc1ccc(C(=O)NCCNc2nc3ccc(C)cc3cc2C#N)cc1OC | -4.9% | ? | -8.0% | -3.6% | -9.1% | .
CSc1cccc(-c2nnc(NC(=O)c3cccc(N4C(=O)CCC4=O)c3)o2)c1 | 0.1% | 0.6% | -10.3% | -2.6% | 26.9µM* | .
COc1ccccc1/C=C/C(=O)NCCc1ccccn1 | ? | ? | ? | 2.82µM* | 13.5µM* | .
COc1cc(C(=O)NCc2ccc(OCCN(C)C)cc2)cc(OC)c1OC | -4.0% | ? | 23.1µM* | -0.6% | 4.0% | ?
O=C(C1CCCO1)N1CCN(c2c3c(nc4cc(-c5ccc(F)cc5)nn24)CCC3)CC1 (centres undefined) | 0.6% | ? | -0.2% | 2.0% | 4.78µM* | -1.8%
COc1ccccc1NC(=O)CN1CCCCCC1 | 1.7% | 19.9% | 0.3% | -1.2% | 0.9% | .
O=C(CSc1ncccn1)Nc1ccc2c(c1)CCC2 | -5.2% | ? | 3.9% | 23.3% | 21.3µM* | .
CC(NC(=O)c1csc2ccccc12)C1CCCO1 (centres undefined) | 11.6% | ? | ? | 1.9% | -10.6% | 15.5%
Cc1ccc2nc(NC(=O)/C=C/c3ccc4c(c3)OCO4)sc2c1 | 3.7% | ? | ? | 0.5% | 3.3% | -58.7%
S=C(Nc1ccccc1)Nc1ccc2cn[nH]c2c1 | 21.4% | 24.9% | -7.7% | ? | ? | .
COc1ccc(C(=O)Nc2ccc(N3CCCC3)cc2)cc1Br | 16.8% | 26.1% | 9.4% | 28.2% | ? | .
CCC(=O)Nc1cccc(-n2nnnc2SCC(=O)N2CCCCC2)c1 | 14.9% | 2.4% | 9.1% | ? | -21.3% | 7.0%
CC(=O)Nc1ccc(NC(=O)CSc2nnc(NC(=O)Cc3ccc(F)cc3)s2)cc1 | 6.6% | 1.2% | 25.3% | 2.4% | 1.8% | .
S=C1SCN(Cc2ccccc2)CN1Cc1ccccc1 | -1.6% | 0.0% | -4.4% | -10.3% | 1.1% | .
CCOc1cc(/C=C2/N=C(c3ccc4c(c3)OCO4)OC2=O)ccc1OC(C)=O | 0.8% | 11.1% | 3.4% | -3.1% | -12.8% | .
COc1cccc(OCc2nc3ccccc3n2CCOc2ccc(C)cc2)c1 | . | . | . | . | -14.9% | -11.0%
O=C(NCCc1ccc(Cl)cc1)c1cnccn1 | 16.4% | ? | 16.1% | 24.7% | -17.9% | .
Cc1ccn2c(Nc3ccc4c(c3)OCCO4)c(-c3ccc(C)o3)nc2c1 | . | . | . | . | 13.5µM* | ?
SMILES | NPC1 promoter act | ELG1 DNA repair | ELG1 genotox | Rab9 promoter act | FLuc modulator | SMN2 splice up
CCOC(=O)C1CCN(C(=O)c2ccc(NC(=O)c3nsc4ccccc34)cc2)CC1 | . | . | . | . | 15.1µM* | .
c1ccc(-c2ccc(-c3csnn3)cc2)cc1 | 2.24µM* | ? | 13.4% | 2µM* | ? | ?
Cc1ccc(-c2nc3ccccc3o2)cc1NC(=O)c1cccc2c(Cl)cccc12 | . | . | . | . | -10.5% | 4.4%
CCOC(=O)N1CCc2c(sc(NCc3ccc(OC)c(OC)c3OC)c2C(=O)Nc2ccc(OC)cc2OC)C1 | . | . | . | . | 15.1µM* | .
COc1ccc2c(/C=N/Nc3ccc(C(=O)O)cc3)c[nH]c2c1 | 0.794µM* | ? | ? | 1.41µM* | 1.35µM* | .
CC(=O)Nc1nnc(SCC(=O)NC2CCCC2)s1 | -5.4% | 10.7% | -9.5% | -0.1% | 1.5% | .
CCN(CC)C(=O)c1csc(Nc2ccc(C)cc2)n1 | 8.9% | 13.5% | 0.0% | 12.0% | ? | .
COc1ccc(CNc2nc3ccccc3n2C)c(OC)c1 | 3.16µM* | ? | ? | 2.51µM* | 12µM* | .
Oc1ccc(/C=N/Nc2nn3cnnc3c3ccccc23)cc1 | ? | ? | 1.1% | 2.2% | 9.53µM* | .
COc1ccc(/C=C/C(=O)Oc2cccc(/C=N/NC(=O)COc3c(C)cccc3C)c2)cc1 | 1.58µM* | ? | ? | 2.82µM* | -13.6% | ?
CCC1CCCCN1C(=O)CSc1nnc(-c2cccc(Cl)c2)o1 (centres undefined) | 28.2% | ? | 18.4µM* | 12.6% | ? | ?
CCSc1cc(C)nc2c(-c3ccccc3)cnn12 | -5.7% | ? | 9.2µM* | -4.4% | 3.01µM* | .
O=C(c1ccc2c(c1)N(Cc1ccccc1)C(=O)c1ccccc1S2(=O)=O)N1CCN(c2ccccn2)CC1 | . | . | . | . | 0.2% | -15.9%
COc1ccc(N(C(=O)CCl)C(C(=O)NC2CCCCC2)c2cccnc2)cc1 (centres undefined) | -37.3% | 20.6µM* | -16.3% | -38.3% | 4.0% | -13.2%[1.84 µM]
Cn1ccc(NC(=O)c2ccc(Cl)cc2Cl)n1 | 3.98µM* | ? | ? | 2.51µM* | 10.7µM* | .
COc1ccc(S(=O)(=O)c2c(O)c3ccc(C(=O)Nc4ccccc4F)cc3[nH]c2=O)cc1 | -4.3% | 0.0% | 0.1%[9.26 µM] | 4.5% | -16.6% | .
COC(=O)c1c(NC(=O)c2ccco2)sc(C)c1C | 9.1% | -2.0% | 3.7% | -2.9% | 0.8% | ?
COc1cccc(/C=N/Nc2cc(-n3nc(C)cc3-c3ccccc3)ncn2)c1O | -31.8% | 5.17µM* | -10.9% | -43.9% | 12.9% | -107.3%
